Records with an inconclusive call do not appear. A call without a number means that no potency is given here. The source made the active and inactive calls. Unless noted, the call rests on the fitted dose curve; in most records, active means well fitted curve in the direction sought with a large enough effect in the repeat runs; inconclusive means weak or mixed curves; inactive means no such curve, though single readings can be large; an effect the other way counts as inactive or inconclusive.
Experiments:
[1] = qHTS assay to identify small molecule antagonists of the retinoid acid receptor (RAR) signaling pathway - cell viability counter screen (AID 1159551); further: nearly all actives have a fitted effect of over 35% in size; further: potency means the concentration at half of the fitted maximal effect
Procedure, shortened: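 Viability of C3RL4 cells is quantified from ATP by luminescence after 6 h treatment at 37 C with compounds and 1 uM retinol.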

[2] = qHTS assay to identify small molecule antagonists of the estrogen related receptor (ERR) signaling pathway from Tox21 library - cell viability counter screen (AID 1224834); further: nearly all actives have a fitted effect of over 30% in size; further: potency means the concentration at half of the fitted maximal effect
Procedure, shortened: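 In this quantitative HTS format, ERR cells receive compounds in DMSO and are incubated for 17.5 h at 37 C. Live-cell protease activity is then detected with CellTiter-Fluor.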

[3] = target: Luciferin 4-monooxygenase (Photinus pyralis) (UniProt P08659); assay: qHTS assay to identify small molecule inhibitors of firefly luciferase (AID 1224835); further: series mostly up to about 120 µM; nearly all actives have a fitted effect of over 25% in size
Chain of Luciferin 4-monooxygenase (Photinus pyralis) (P08659 whole entry, looked up): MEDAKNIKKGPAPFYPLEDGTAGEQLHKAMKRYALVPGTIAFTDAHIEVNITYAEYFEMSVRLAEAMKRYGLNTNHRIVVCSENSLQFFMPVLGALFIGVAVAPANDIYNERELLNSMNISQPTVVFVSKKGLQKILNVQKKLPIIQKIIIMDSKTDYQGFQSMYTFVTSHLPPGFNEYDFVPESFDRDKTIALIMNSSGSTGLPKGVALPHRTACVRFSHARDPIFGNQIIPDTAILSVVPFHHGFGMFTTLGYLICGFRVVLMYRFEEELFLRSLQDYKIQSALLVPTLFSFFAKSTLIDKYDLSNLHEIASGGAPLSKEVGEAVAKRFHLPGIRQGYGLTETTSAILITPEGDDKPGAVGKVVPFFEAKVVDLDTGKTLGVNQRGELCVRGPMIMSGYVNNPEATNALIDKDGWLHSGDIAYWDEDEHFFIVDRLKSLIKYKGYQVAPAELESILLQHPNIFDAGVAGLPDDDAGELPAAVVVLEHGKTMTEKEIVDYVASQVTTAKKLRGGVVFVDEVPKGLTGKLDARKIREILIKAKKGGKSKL
Procedure, shortened: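 Quantitative HTS format; KM concentrations of both substrates. Purified P. pyralis FLuc activity quantified from luminescence images.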

[4] = qHTS assay to identify small molecule agonists of the constitutive androstane receptor (CAR) signaling pathway - cell viability counter screen (AID 1224836); further: nearly all actives have a fitted effect of over 45% in size; further: potency means the concentration at half of the fitted maximal effect
Procedure, shortened: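 Cell viability multiplexed with the CAR agonist screen: CellTiter-Fluor fluorescence after 23 hr at 37 C. HepG2-CYP2B6-hCAR cells got compounds at 15 concentrations with PK11195 at 0.75 uM final.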

[5] = qHTS assay to identify small molecule antagonists of the constitutive androstane receptor (CAR) signaling pathway - cell viability counter screen (AID 1224837); further: nearly all actives have a fitted effect of over 45% in size; further: potency means the concentration at half of the fitted maximal effect
Procedure, shortened: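 In quantitative HTS format, compounds at 15 concentrations were applied to HepG2 cells double-transfected with hCAR and CYP2B6-2.2kb under 50 nM CITCO stimulation; live-cell protease activity was read after 23 hr via CellTiter-Fluor.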

[6] = target: Nuclear receptor subfamily 1 group I member 3 (Homo sapiens) (UniProt Q14994); assay: qHTS assay to identify small molecule antagonists of the constitutive androstane receptor (CAR) signaling pathway (AID 1224838); further: nearly all actives have a fitted effect of over 40% in size; further: potency means the concentration at half of the fitted maximal effect
Chain of Nuclear receptor subfamily 1 group I member 3 (Homo sapiens) (Q14994 whole entry, looked up): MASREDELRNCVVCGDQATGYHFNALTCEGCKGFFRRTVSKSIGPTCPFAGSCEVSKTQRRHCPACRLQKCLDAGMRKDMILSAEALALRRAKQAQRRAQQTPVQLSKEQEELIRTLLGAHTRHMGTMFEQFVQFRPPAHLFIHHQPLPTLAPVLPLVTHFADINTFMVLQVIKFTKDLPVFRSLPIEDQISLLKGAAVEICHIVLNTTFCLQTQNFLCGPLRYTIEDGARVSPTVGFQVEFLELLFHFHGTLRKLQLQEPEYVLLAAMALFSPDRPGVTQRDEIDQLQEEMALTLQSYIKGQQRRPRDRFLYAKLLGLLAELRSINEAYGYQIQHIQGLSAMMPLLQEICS
Procedure, shortened: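 CITCO-stimulated (50 nM final) HepG2 cells stably transfected with hCAR and CYP2B6-2.2kb luciferase were exposed to compounds at 15 concentrations for 24 h at 37 C/5% CO2. A luciferase reagent was added and luminescence recorded after 30 min.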

[7] = target: Nuclear receptor subfamily 1 group I member 3 (Homo sapiens) (UniProt Q14994); assay: qHTS assay to identify small molecule agonists of the constitutive androstane receptor (CAR) signaling pathway (AID 1224839); further: nearly all actives have a fitted effect of over 15% in size; further: potency means the concentration at half of the fitted maximal effect
Procedure, shortened: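 Luminescent ONE-Glo read-out after 24 hr, 37 C exposure of double-stable HepG2-CYP2B6-hCAR reporter cells to a 15-point compound series, in the presence of 0.75 uM PK11195 (final).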

[8] = qHTS assay to identify small molecule agonists of the hypoxia (HIF-1) signaling pathway - cell viability counter screen (AID 1224844; calls by dose curve; further: nearly all actives have a fitted effect of over 50% in size; further: potency means the concentration at half of the fitted maximal effect)
Procedure, shortened: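 Same wells as the HIF-1 reporter screen; ME-180 cells carrying HRE-bla, 17 hr treatment at 37C; CellTiter-Glo luminescence read after 30 min at room temperature.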

[9] = qHTS assay to identify small molecule agonists of the retinoic acid receptor (RAR) signaling pathway (AID 1159553)
Procedure, shortened: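 Compounds dissolved in DMSO were pinned onto C3RL4 cells seeded the previous day, and plates were held 6 hr at 37 C. RARE-driven luciferase output was then read by luminescence.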

[10] = qHTS assay to identify small molecule antagonists of the estrogen related receptor signaling pathway with the pleiotropic PPARgamma coactivator (PGC) from Tox21 10K library - cell viability counter screen (AID 1224840; active means well fitted cell-killing curve with a large enough effect in the repeat runs, not every such curve was filed as active; further: nearly all actives have a fitted effect of over 40% in size; further: potency means the concentration at half of the fitted maximal effect)
Procedure, shortened: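 Viability counter screen, PGC/ERR cells: 17.5 h compound exposure at 37 C, CellTiter-Fluor fluorescence endpoint.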

[11] = qHTS assay to identify small molecule antagonists of the estrogen related receptor signaling pathway with the pleiotropic PPARgamma coactivator (PGC) from Tox21 10K library (AID 1224841; call rule not given here; further: series mostly up to about 92 µM; actives are mostly falling curves and most rising ones were filed inactive; nearly all actives have a fitted effect of over 50% in size)
Procedure, shortened: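 In the PGC/ERR line, DMSO solutions of test chemicals are pin-delivered to 2,000 cells/well six hours after dispensing. Following eighteen hours' incubation, One-Glo reagent is added and luminescence recorded.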

[12] = qHTS assay to identify small molecule agonists of the estrogen related receptor signaling pathway with the pleiotropic PPARgamma coactivator (PGC) from Tox21 10K library (AID 1224842); further: nearly all actives have a fitted effect of over 15% in size
Procedure, shortened: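 PGC/ERR reporter cells (NTP line) were seeded 2,000 per well, rested 6 h at 37 C/5% CO2, then pin-dosed with compounds in DMSO for 18 h at 37 C; luciferase read by One-Glo luminescence after 30 min at room temperature.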

[13] = target: Thyrotropin receptor (Homo sapiens) (UniProt P16473); assay: qHTS assay to identify small molecule agonists of the thyroid stimulating hormone receptor (TSHR) signaling pathway (AID 1224843; calls by dose curve; further: nearly all actives have a fitted effect of over 45% in size; further: potency means the concentration at half of the fitted maximal effect)
Chain of Thyrotropin receptor (Homo sapiens) (P16473 whole entry, looked up): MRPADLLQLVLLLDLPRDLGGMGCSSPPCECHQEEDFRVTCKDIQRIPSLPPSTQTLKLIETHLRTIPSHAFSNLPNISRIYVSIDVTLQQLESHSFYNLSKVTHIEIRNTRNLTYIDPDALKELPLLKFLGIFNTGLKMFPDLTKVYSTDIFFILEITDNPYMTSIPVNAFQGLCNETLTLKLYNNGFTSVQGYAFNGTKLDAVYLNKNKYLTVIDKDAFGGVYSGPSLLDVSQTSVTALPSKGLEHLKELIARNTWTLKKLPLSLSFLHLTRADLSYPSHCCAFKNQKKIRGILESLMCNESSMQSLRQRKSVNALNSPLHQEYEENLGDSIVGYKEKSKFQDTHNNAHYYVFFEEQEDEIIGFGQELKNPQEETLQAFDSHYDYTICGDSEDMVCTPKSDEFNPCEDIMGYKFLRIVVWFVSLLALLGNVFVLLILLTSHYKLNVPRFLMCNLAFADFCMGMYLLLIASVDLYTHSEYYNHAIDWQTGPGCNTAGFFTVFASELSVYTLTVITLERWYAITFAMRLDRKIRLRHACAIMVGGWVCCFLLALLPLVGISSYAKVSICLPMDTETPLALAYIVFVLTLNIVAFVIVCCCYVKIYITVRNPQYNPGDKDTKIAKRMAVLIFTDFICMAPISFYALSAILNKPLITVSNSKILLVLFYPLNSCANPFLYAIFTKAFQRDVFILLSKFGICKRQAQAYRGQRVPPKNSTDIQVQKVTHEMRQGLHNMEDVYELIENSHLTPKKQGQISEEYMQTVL
Procedure, shortened: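 Compounds are titrated over 15 concentrations, in triplicate, onto TSHR-HEK293 cells seeded at 800/well. Plates sit 30 min at room temperature before cAMP-d2 and anti-cAMP cryptate are added; signal is read after a further hour.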

[14] = qHTS assay to identify small molecule antagonists of the estrogen related receptor (ERR) signaling pathway - cell viability counter screen (AID 1224818); further: series mostly up to about 46 µM
Procedure, shortened: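 Cytotoxicity check run alongside the ERR antagonist screen: cells exposed to test compounds 17.5 h at 37 C, viability taken as CellTiter-Fluor fluorescence intensity.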

[15] = qHTS assay to identify small molecule antagonists of the estrogen related receptor signaling pathway with the pleiotropic PPARgamma coactivator (PGC) cell viability counter screen (AID 1224822; further: series mostly up to about 46 µM)
Procedure, shortened: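 Viable cell signal (CellTiter-Fluor, 30 min, 37 C/5% CO2) was measured in PGC/ERR cells after a 17.5 h compound incubation.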

Row | SMILES | Potency [1] | Potency [2] | Potency [3] | Potency [4] | Potency [5] | Potency [6] | Potency [7] | Potency [8] | Potency [9] | Potency [10] | Potency [11] | Potency [12] | Potency [13] | Potency [14] | Potency [15]
1 | C[C@@]12C(=O)OC(=O)[C@]1(C)C1CCC2O1 | 8.41 µM (active) | 6.68 µM (active) | inactive | 1.68 µM (active) | 1.33 µM (active) | 0.668 µM (active) | inactive | inactive | – | – | – | – | – | – | –
2 | CC1CCCCN1CCCOC(=O)c1ccc(OC2CCCCC2)cc1 (centres undefined) | inactive | – | inactive | – | inactive | – | – | inactive | inactive | inactive | inactive | inactive | 26.6 µM (active) | – | –
3 | C=C[C@](C)(O)CC[C@@H]1[C@@]2(C)CCCC(C)(C)[C@@H]2CC[C@@]1(C)O | 61.1 µM (active) | 61.1 µM (active) | inactive | 61.1 µM (active) | – | inactive | inactive | 49 µM (active) | – | 61.1 µM (active) | – | inactive | 19.3 µM (active) | – | –
4 | O=C(O)CCCCCCC(=O)O | inactive | inactive | inactive | inactive | inactive | – | – | inactive | – | inactive | – | – | inactive | – | –
5 | CCC(=O)OCCc1ccccc1 | inactive | inactive | inactive | inactive | – | inactive | inactive | inactive | – | inactive | – | – | – | – | –
6 | CCOC(=O)[C@@](C)(N)Cc1ccc(O)c(O)c1 | inactive | inactive | inactive | inactive | inactive | – | – | – | – | inactive | inactive | inactive | inactive | – | –
7 | CCCCCCCCCCCCN(CCO)CCO | 68.3 µM (active) | 68.3 µM (active) | inactive | 68.3 µM (active) | 68.3 µM (active) | 68.3 µM (active) | inactive | – | – | 60.9 µM (active) | – | – | inactive | – | –
8 | Clc1cc(Cl)c(-c2c(Cl)c(Cl)cc(Cl)c2Cl)cc1Cl | inactive | inactive | inactive | inactive | inactive | – | – | inactive | – | inactive | inactive | – | inactive | – | –
9 | CCOC(=O)CC(C)O (centres undefined) | inactive | inactive | inactive | inactive | inactive | inactive | inactive | inactive | – | inactive | inactive | inactive | inactive | – | –
10 | CN(C)CCCN1c2ccccc2CCc2ccccc21 | inactive | – | – | – | inactive | – | – | 38.9 µM (active) | – | – | – | – | – | inactive | inactive
11 | CC(C)(C)c1n[nH]c(=O)n(N)c1=O | inactive | inactive | inactive | inactive | – | – | – | inactive | – | inactive | inactive | – | inactive | – | –
12 | O=Cc1ccc(F)cc1 | inactive | inactive | inactive | inactive | – | – | – | inactive | – | inactive | – | – | inactive | – | –
13 | NC(=O)C(=O)N/N=C/c1ccc([N+](=O)[O-])o1 | inactive | inactive | inactive | – | inactive | – | inactive | inactive | – | inactive | – | – | – | – | –
14 | CCCCCCCCCCCCCCNCCO | inactive | inactive | – | inactive | inactive | inactive | 8.41 µM (active) | inactive | – | inactive | – | – | inactive | – | –
15 | CCOC(=O)C1=C(C)NC(C)=C(C(=O)OCC)C1c1ccccc1/C=C/C(=O)OC(C)(C)C | inactive | 29.8 µM (active) | inactive | inactive | – | – | – | – | – | – | – | inactive | inactive | – | –
16 | Clc1ccc(C(Cn2ccnc2)OCc2c(Cl)cccc2Cl)c(Cl)c1 (centres undefined) | inactive | 29.8 µM (active) | inactive | inactive | – | – | – | 23.9 µM (active) | – | – | – | inactive | – | – | –
17 | CCC(C)(C)c1cc(O)c(C(C)(C)CC)cc1O | inactive | – | inactive | – | inactive | – | inactive | – | – | – | – | inactive | inactive | – | –
18 | CC[N+](CC)(CC)Cc1ccccc1 | inactive | inactive | inactive | inactive | – | – | inactive | inactive | – | inactive | – | inactive | – | – | –
